The text below walks through data of PubChem BioAssay AID583 (Sanford-Burnham Center for Chemical Genomics, 2007).

Each structure is given as a SMILES string. “And” between values parts separate entries of the source, which are not always exact repeats. Equal entries are not always repeated. Screen size: about 140,000 compounds; about 80 (0.06%) were called active. No stated cut-off is given here; in the data, active means displacement above about 50%; inactive means the rest. Shown is part of a subset that was picked to be rich in actives. Where a structure was tested more than once in an assay, its records may differ in their call.

For this experiment, the target named is Heat shock 70 kDa protein 1A (Homo sapiens) (UniProt P0DMV8). Nature of the experiment: Hsp70 inhibitors, probe displacement, primary screen, biochemical, fluorescence polarization (AID 583).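 Further: plate controls were vehicle for no effect and reference ligand for full effect.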 The following applies: mP, at 20 µM, stronger effect = higher value.
Sequence of Heat shock 70 kDa protein 1A (Homo sapiens) (P0DMV8 whole entry, looked up): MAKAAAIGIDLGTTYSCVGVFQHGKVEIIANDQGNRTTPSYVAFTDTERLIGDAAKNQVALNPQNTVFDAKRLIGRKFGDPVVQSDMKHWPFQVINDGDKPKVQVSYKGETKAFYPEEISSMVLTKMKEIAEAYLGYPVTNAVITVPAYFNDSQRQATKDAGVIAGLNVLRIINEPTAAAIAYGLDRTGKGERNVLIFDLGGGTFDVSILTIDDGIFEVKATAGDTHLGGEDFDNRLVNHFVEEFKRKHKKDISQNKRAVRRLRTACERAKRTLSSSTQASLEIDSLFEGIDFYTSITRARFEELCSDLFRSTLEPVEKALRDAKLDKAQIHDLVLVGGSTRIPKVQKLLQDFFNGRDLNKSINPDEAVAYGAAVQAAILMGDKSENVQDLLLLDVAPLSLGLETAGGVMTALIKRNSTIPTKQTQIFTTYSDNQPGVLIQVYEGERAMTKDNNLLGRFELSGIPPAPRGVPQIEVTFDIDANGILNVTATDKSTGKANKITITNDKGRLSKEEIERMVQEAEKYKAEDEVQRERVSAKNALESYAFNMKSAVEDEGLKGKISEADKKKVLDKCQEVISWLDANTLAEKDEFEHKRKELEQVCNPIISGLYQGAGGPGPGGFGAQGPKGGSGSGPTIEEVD
Take `NC1=NC(=O)/C(=C/c2ccc(-c3ccc([N+](=O)[O-])cc3Br)o2)S1`: the displacement was 44.5% (inactive).
With `O=C(O)CCCCCN1C(=O)/C(=C2/C(=O)N(CC(=O)O)c3ccccc32)SC1=S`, the displacement was 5.6% (inactive).
With `O=C(NC1CC2CCCC(C1)N2C(=O)NC1CCCCC1)c1ccccc1` (centres undefined), the displacement is 0.4% (inactive).
In the case of `CC1CCCCN1CCNC(=O)CC1Oc2ccccc2NC1=O` (centres undefined), the displacement is 9.4% (inactive).
Turning to `COc1ccc(OC)c(C=NN2CCN(Cc3ccccc3Cl)CC2)c1`, the displacement was -1.8% (inactive).
Under `Cc1ccc(C)n1-c1ccc(Cl)cc1C(=O)O` stands 104% (active); under `O=C(O)c1ccc(CN2CCOCC2)cc1`, 0% (inactive).
Under `NC(=O)c1c(NC(=O)CCN2C(=O)c3ccccc3C2=O)sc2c1CCC2` stands -3.3% (inactive).
As for `O=C(c1ccc(N2CCN(C(=O)c3ccccc3)CC2)cc1)c1cccc(F)c1`, the displacement was -1.2% (inactive).
For `O=C1N=c2ccccc2=C1c1sc(=O)n(-c2ccc(O)cc2)c1O`, the displacement is -21.2% (inactive).
For `Cc1cccc(N2C(=O)NC(=O)/C(=C/c3ccc(N(C)C)c(Br)c3)C2=O)c1`, the displacement was 0.9% (inactive).
As for `O=C(CCc1ccccc1)Oc1ccc(Cl)cc1`, the displacement is 0.9% (inactive).
Regarding `Cc1ccc(-c2ccccc2)n1-c1ccc(C(=O)O)cc1`, the displacement was -1.6% (inactive).
Regarding `CCOC(=O)c1[nH]cnc1C(=O)NCc1ccccc1`, the displacement was 88.8% (active).
`O=C1NC(=O)N(c2ccccc2F)C(=O)/C1=C/c1ccc(OCc2cccc(C(=O)O)c2)cc1`: the displacement was 0.2% (inactive).
Turning to `O=C1NC(=S)N(c2ccccc2F)C(=O)/C1=C/c1ccc(OCc2cccc(C(=O)O)c2)cc1`, the displacement was 51.5% (active).
Consider `COCCOC(=O)c1ccc(NC(=O)COc2ccc(C)cc2)cc1`, for which the displacement is 3.9% (inactive).
For `Cc1ccc(NC(=O)c2ccccc2O)cc1`, the displacement is 2.2% (inactive).
For the compound `Cc1ccc2c(c1)C1C=CCC1C(C(=O)O)N2` (centres undefined), the displacement is 38.6% (inactive).
Consider `CCOc1ccc(N2C(=O)/C(=C/c3ccc(N(CC)CC)o3)C(=O)NC2=S)cc1`, for which the displacement is -73.8% (inactive).
For `COc1cccc2c1NC(C(=O)O)C1CC=CC21` (centres undefined), the displacement was 47.8% (inactive).
Under `CC(NC(=O)c1c(NC(=O)c2ccco2)sc2c1CCCCC2)c1ccccc1` (centres undefined) stands -6% (inactive).
`O=S(=O)(c1cc(Cl)cc(Cl)c1O)c1cc(Cl)cc(Cl)c1O`: the displacement was 8.8% (inactive).
Consider `CN(C)c1ccc(/C=N/N=C2/NC(=O)C(Cc3ccc(Cl)cc3)S2)cc1` (centres undefined), for which the displacement is -3.1% (inactive).
For `CCN1CCN(P2(=O)C=C(c3ccccc3)OC(c3ccccc3)=C2)CC1` the value was 1.1% (inactive); for `CCOC(=O)C1CCN(C(=O)CSCCSCC(=O)N2CCC(C(=O)OCC)CC2)CC1`, -0.9% (inactive).
Regarding `CN(C)c1ccc(/C=C2\NC(=O)c3ccccc3C2=O)cc1`, the displacement is 2.7% (inactive).
For `Cc1c(NS(=O)(=O)c2cc(Cl)ccc2Cl)cccc1[N+](=O)[O-]`, the displacement was -2.4% (inactive).
Under `CCn1cc(Br)c(C(=O)Nc2ccc(OC)cc2)n1` stands 8.2% (inactive); under `O=C1NC(=O)N(c2ccc(Br)cc2)C(=O)/C1=C/c1ccco1`, 54% (active).
For `Cc1cc(C)n(Cc2ccc(C(=O)O)cc2)n1` the value was -8.4% (inactive); for `COc1cc(C(=O)NC2CC3CCCC(C2)N3CC(=O)Nc2ccccc2)cc(OC)c1OC` (centres undefined), 2% (inactive); for `Cc1ccc(C)n1-c1ccccc1C(=O)O`, 92.7% (active).
For `Cc1cc(NC(=O)c2ccc(-c3cccc(Cl)c3)o2)ccc1NC(=O)c1ccco1` the value was -0.3% (inactive); for `Cc1cc(C(=O)O)ccc1-n1c(C)ccc1C`, 61.3% (active) and 37.4% (inactive).
As to `CCOc1cc(CNn2cnnc2)cc(Br)c1OCC(=O)NC1CCCCC1`, the displacement is 5.5% (inactive).
Consider `O=C1NC(=O)/C(=C/c2c(F)cccc2Cl)S1`, for which the displacement is 4.2% (inactive).
Under `CCCCOc1ccc(N2C(=O)C3CC(C)=C(C)CC3C2=O)cc1` (centres undefined) stands 0.2% (inactive); under `CCOC(=O)c1c(C)[nH]c(C(=O)COC(=O)C(C)N2C(=O)C3CCCCC3C2=O)c1C` (centres undefined), -1.9% (inactive); under `Cc1cccc(OCC(=O)N2CCN(C(=O)c3cccs3)CC2)c1`, -2.2% (inactive).
As to `O=C(O)CCCCCN1C(=O)/C(=C/c2cccc(F)c2)SC1=S`, the displacement is -1.8% (inactive).
Regarding `COc1cc(/C=C2\SC(=Nc3ccc(C)c(Cl)c3)NC2=O)ccc1O`, the displacement was -0.7% (inactive).
Consider `Cc1ccc(NC(=O)c2ccccc2NC(=O)Cc2cccs2)cc1C`, for which the displacement is 3.6% (inactive).
In the case of `COc1ccc(-c2cc(C(F)(F)F)nc(-n3cc(Br)cn3)n2)cc1`, the displacement was -0.2% (inactive).
In the case of `COc1cc(/C=C2/SC(=S)NC2=O)cc(Cl)c1OCc1cccc2ccccc12`, the displacement was 99.9% (active).
On to `Cc1ccc(/C(N)=N/OC(=O)c2ccccc2F)cc1`, for which the displacement is 2.5% (inactive).
As for `CC1(C)OC(=O)C(=Cc2ccc(-c3ccc(Cl)cc3Cl)o2)C(=O)O1`, the displacement was -3.2% (inactive).
Turning to `O=C(O)c1cccc(N2C(=O)c3ccc4c5c(ccc(c35)C2=O)CC4)c1`, the displacement was 70% (active).
Regarding `Cc1c(C#N)c2nc3ccccc3n2c(=O)/c1=C/c1sc2ccccc2c1O`, the displacement was 2.1% (inactive).
Take `O=C(Nc1cccc2nsnc12)c1ccc(Cl)cc1Cl`: the displacement was 3.7% (inactive).
For `COc1cccc(CN(CC2CCCO2)S(=O)(=O)c2ccc(S(=O)(=O)NCC3CCCO3)cc2)c1OC` (centres undefined), the displacement was -2.5% (inactive).
For `COc1ccc(C2c3c(oc4ccccc4c3=O)C(=O)N2CC2CCCO2)cc1` (centres undefined) the value was -2.4% (inactive); for `O=S(=O)(Nc1ccc(F)cc1)c1ccc2c(c1)Cc1cc(S(=O)(=O)Nc3ccc(F)cc3)ccc1-2`, -0.8% (inactive).
On to `Cc1ccc(C)n1-c1cc(C(=O)O)ccc1O`, for which the displacement was 27% (inactive).
Turning to `O=C1/C(=C\c2ccc(-c3ccc([N+](=O)[O-])cc3)o2)SC(=S)N1c1ccc(O)cc1`, the displacement is 1.6% (inactive).
As for `N#Cc1c2c(c(NCCCCO)n3c1nc1ccccc13)CCC2`, the displacement was 55% (active).
Turning to `COc1ccc(C(=O)Nc2ccc(S(=O)(=O)NC(C)=O)cc2)cc1[N+](=O)[O-]`, the displacement was 3.6% (inactive).
Under `CCc1nnc(SCC(=O)N2CCCc3ccccc32)nc1CC` stands 0.4% (inactive); under `CC1=C(C(=O)Nc2ccccc2C)C(c2ccc(C)o2)N2C(=O)CSC2=N1` (centres undefined), 1.1% (inactive).
